A number with no mark means an inactive call. A call without a number means that no potency is given here. For part of these data: Potency and affinity values are given separately. Active and inactive are the calls of the source. Unless noted, no rule for the calls is given here.
Key:
[1] = antimalarial activity against Dd2 strain (AID 2302;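 active = growth inhibition above 50% at the single 2 µM test dose, taken to imply half-maximal potency below 2 µM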); conditions: P. falciparum Dd2 in RBCs, LDH growth readout, 72 h; at 2 µM; hits give high values
[2] = HepG2 cytotoxicity, primary screen, cytotoxicity control for P. falciparum antimalarial project, cell-based, ATP luminescence (AID 2303;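 active = inhibition above 50%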); conditions: HepG2 viability, 24-48 h, at 10 µM, hits give high values
[3] = molecular target: L-lactate dehydrogenase (Plasmodium falciparum (isolate CDC / Honduras)) (UniProt Q27743); assay: PfLDH activity inhibition – cell lysate, 3D7 strain, counter-screen for P. falciparum growth inhibition project (AID 2304); conditions: P. falciparum 3D7 crude extract, LDH APAD/NBT absorbance; at 2 µM; hits give high values
Chain of L-lactate dehydrogenase (Plasmodium falciparum (isolate CDC / Honduras)) (Q27743 whole entry, looked up): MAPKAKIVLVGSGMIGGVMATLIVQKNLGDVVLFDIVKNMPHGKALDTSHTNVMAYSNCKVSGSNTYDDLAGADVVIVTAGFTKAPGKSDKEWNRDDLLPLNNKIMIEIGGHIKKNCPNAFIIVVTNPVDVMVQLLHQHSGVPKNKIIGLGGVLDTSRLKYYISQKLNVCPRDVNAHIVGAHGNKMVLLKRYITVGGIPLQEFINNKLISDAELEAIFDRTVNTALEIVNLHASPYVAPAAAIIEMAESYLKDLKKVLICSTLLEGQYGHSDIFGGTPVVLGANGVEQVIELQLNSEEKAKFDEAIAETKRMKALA

[4] = inhibition of 3D7 malaria parasite growth – strain 3D7 (AID 2306); conditions: P. falciparum 3D7 erythrocytic growth, LDH absorbance, 72 h; at 2 µM; hits give high values
[5] = molecular target: Calcium-dependent protein kinase 1 (Plasmodium falciparum (isolate 3D7)) (UniProt P62344); assay: PfCDPK1 kinase inhibitors, biochemical, TCAMS library (AID 1159585; cut-off not given, nearly all actives have IC50 up to about 0.98 µM;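 also: inhibitors leave more ATP so luminescence rises with inhibition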); conditions: recombinant PfCDPK1, Kinase-Glo ATP depletion luminescence
Chain of Calcium-dependent protein kinase 1 (Plasmodium falciparum (isolate 3D7)) (P62344 whole entry, looked up): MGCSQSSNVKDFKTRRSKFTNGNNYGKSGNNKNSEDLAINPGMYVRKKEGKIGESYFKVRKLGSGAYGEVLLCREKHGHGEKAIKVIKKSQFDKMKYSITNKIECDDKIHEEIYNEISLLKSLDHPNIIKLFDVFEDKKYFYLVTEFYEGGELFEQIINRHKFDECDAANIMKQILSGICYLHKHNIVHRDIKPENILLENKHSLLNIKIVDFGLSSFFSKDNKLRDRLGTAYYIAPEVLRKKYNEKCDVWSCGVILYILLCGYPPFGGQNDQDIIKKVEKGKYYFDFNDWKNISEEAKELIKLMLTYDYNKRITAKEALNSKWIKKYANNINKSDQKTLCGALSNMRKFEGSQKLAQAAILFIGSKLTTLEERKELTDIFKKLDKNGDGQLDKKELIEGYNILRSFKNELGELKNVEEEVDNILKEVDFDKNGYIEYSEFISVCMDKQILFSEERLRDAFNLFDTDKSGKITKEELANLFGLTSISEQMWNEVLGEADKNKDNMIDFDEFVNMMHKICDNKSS

[6] = molecular target: Plasmodium falciparum protein kinase 6 (PK6, PF3D7_1337100) (UniProt Q8IDW1); assay: PfPK6 kinase inhibitors, biochemical, TCAMS library (AID 1159586); conditions: recombinant PfPK6, Kinase-Glo ATP depletion luminescence
Chain of Plasmodium falciparum protein kinase 6 (PK6, PF3D7_1337100) (Q8IDW1 1-305): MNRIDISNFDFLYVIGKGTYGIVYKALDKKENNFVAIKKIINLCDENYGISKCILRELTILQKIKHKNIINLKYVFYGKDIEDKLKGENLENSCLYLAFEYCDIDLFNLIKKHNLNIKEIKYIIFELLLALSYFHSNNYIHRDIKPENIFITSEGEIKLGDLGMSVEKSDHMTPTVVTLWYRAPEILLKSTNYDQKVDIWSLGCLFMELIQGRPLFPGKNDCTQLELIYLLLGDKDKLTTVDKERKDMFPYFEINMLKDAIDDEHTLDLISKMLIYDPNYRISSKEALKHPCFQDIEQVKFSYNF

[7] = molecular target: Protein kinase 7 (PK7), Plasmodium falciparum 3D7 (PF3D7_0213400) (UniProt Q7YTF7); assay: inhibition of Plasmodium PK7 catalytic activity – biochemical, TCAMS antimalarial set, Kinase-Glo luminescence (AID 1159587); conditions: recombinant PfPK7, Kinase-Glo ATP depletion luminescence
Chain of Protein kinase 7 (PK7), Plasmodium falciparum 3D7 (PF3D7_0213400) (Q7YTF7 1-343): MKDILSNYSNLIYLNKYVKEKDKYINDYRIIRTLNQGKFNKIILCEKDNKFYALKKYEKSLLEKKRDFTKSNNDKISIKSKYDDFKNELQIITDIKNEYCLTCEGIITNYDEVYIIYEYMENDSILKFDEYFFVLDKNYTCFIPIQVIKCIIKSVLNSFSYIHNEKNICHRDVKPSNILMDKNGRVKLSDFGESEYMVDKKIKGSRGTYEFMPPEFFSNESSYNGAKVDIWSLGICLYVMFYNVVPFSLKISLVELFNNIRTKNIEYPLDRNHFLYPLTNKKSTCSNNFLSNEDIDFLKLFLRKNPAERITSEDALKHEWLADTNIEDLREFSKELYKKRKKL

[8] = molecular target: Calcium-dependent protein kinase 4 (Plasmodium falciparum (isolate 3D7)) (UniProt Q8IBS5); assay: PfCDPK4 kinase inhibitors, biochemical, TCAMS library (AID 1159588; cut-off not given, nearly all actives have IC50 up to about 0.91 µM); conditions: recombinant PfCDPK4, Kinase-Glo ATP depletion luminescence
Chain of Calcium-dependent protein kinase 4 (Plasmodium falciparum (isolate 3D7)) (Q8IBS5 whole entry, looked up): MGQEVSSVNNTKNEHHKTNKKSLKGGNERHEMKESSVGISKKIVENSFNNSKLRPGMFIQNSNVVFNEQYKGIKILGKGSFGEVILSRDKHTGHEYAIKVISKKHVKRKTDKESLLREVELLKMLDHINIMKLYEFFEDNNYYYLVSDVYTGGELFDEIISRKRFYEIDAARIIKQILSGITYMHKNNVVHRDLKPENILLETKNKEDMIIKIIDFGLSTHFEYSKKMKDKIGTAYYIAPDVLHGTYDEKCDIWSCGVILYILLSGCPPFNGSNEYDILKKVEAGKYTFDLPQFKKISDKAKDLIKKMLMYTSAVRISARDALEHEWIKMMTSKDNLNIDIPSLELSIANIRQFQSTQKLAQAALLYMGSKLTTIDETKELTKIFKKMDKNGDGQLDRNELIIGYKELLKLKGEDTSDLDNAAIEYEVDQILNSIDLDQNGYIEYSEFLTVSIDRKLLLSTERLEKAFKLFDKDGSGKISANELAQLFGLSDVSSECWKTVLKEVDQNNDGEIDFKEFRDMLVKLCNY

c1ccc(CCNc2ncnc3c2[nH]c2ccccc23)cc1
growth inhibition [1]: 94% (active) | inhibition [2]: 50% (active) | inhibition [3]: -1% | growth inhibition [4]: 95% (active) | outcome [5]: inactive | outcome [6]: inactive | outcome [7]: inactive | outcome [8]: inactive

Cc1ccc(-n2ncc(C(=O)Nc3cc(Cl)cc(Cl)c3)c2C2CCNCC2)cc1C
growth inhibition [1]: 77% (active) | inhibition [2]: 65% (active) | inhibition [3]: -7% | growth inhibition [4]: 100% (active) | outcome [5]: inactive | outcome [6]: inactive | outcome [7]: inactive | outcome [8]: inactive

COc1cc(OC)cc(-c2nn(-c3ccc([N+](=O)[O-])cc3Cl)c(=S)n2Cc2ccco2)c1
growth inhibition [1]: 100% (active) | inhibition [2]: 15% | inhibition [3]: 2% | growth inhibition [4]: 101% (active) | outcome [5]: inactive | outcome [6]: inactive | outcome [7]: inactive | outcome [8]: inactive

From PubChem BioAssay
